Measured values published in PubChem BioAssay AID1159580 (chemical genetic matrix, 2015).
The whole screen tested about 5,500 compounds, of which about 2,000 (36%) were called active. About 18% were inconclusive and are not listed. Rule as the data show it: active = normalized growth mostly below about 0.91 (no sharp cut-off); inconclusive = no clear call, values can overlap the other calls; inactive = mostly above about 0.92. The list shows a part of the results.

Experiment: chemical genetic growth profiling, strain panel (AID 1159580);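 also: tested at 20 µM; growth read once vehicle control cultures reached saturation at 30 °C; 1 = growth at the plate median or of vehicle wells; lower values mean less growth of the strain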
Conditions: S. cerevisiae deletion strains, growth OD

Measured: normalized growth

COc1ccc(-c2coc3cc(O)ccc3c2=O)c(OC)c1
inactive: locus YAL013W, strain DEP1, stronger effect = lower value 1.01 | locus YAL021C, strain ccr4, stronger effect = lower value 0.995 | locus YAL026C, strain drs2, stronger effect = lower value 1.01 | locus YAL030W, strain snc1, stronger effect = lower value 1 | locus YBL061C, strain skt5, stronger effect = lower value 0.996 | locus YBR009C, strain hhf1, stronger effect = lower value 1.01 | locus YBR021W, strain FUR4, stronger effect = lower value 0.887 | locus YBR023C, strain chs3, stronger effect = lower value 1.01 | locus YBR171W, strain sec66, stronger effect = lower value 1.01 | locus YBR229C, strain ROT2, stronger effect = lower value 1 | locus YBR231C, strain swc5, stronger effect = lower value 0.982 | locus YBR279W, strain paf1, stronger effect = lower value 1.01 | locus YCL011C, strain gbp2, stronger effect = lower value 1.03 | locus YCL016C, strain dcc1, stronger effect = lower value 1.01 | locus YCL029C, strain bik1, stronger effect = lower value 1.01 | locus YCL069W, strain vba3, stronger effect = lower value 1.01 | locus YCR088W, strain abp1, stronger effect = lower value 1 | locus YDL005C, strain med2, stronger effect = lower value 1 | locus YDL035C, strain GPR1, stronger effect = lower value 1 | locus YDL040C, strain nat1, stronger effect = lower value 1 | locus YDL074C, strain BRE1, stronger effect = lower value 1.02 | locus YDL101C, strain DUN1, stronger effect = lower value 1 | locus YDL185W, strain tfp1, stronger effect = lower value 0.994 | locus YDL192W, strain arf1, stronger effect = lower value 0.99 | locus YDR001C, strain nth1, stronger effect = lower value 1 | locus YDR069C, strain doa4, stronger effect = lower value 0.982 | locus YDR101C, strain arx1, stronger effect = lower value 0.982 | locus YDR137W, strain rgp1, stronger effect = lower value 0.995 | locus YDR159W, strain sac3, stronger effect = lower value 0.976 | locus YDR162C, strain NBP2, stronger effect = lower value 0.937 | locus YDR195W, strain ref2 0.974 | locus YDR297W, strain sur2, stronger effect = lower value 0.995 | locus YDR318W, strain mcm21, stronger effect = lower value 1 | locus YDR334W, strain swr1, stronger effect = lower value 0.994 | locus YDR335W, strain msn5, stronger effect = lower value 1.02 | locus YDR388W, stronger effect = lower value 1 | locus YDR392W, strain spt3, stronger effect = lower value 0.951 | locus YDR502C, strain sam2, stronger effect = lower value 1 | locus YEL003W, strain gim4, stronger effect = lower value 0.985 | locus YEL037C, strain rad23, stronger effect = lower value 1.01 | locus YEL061C, strain CIN8 (second series), stronger effect = lower value 1 | locus YEL061C, strain CIN8, stronger effect = lower value 1 | locus YER015W, strain faa2, stronger effect = lower value 1.02 | locus YER016W, strain bim1, stronger effect = lower value 0.999 | locus YER110C, stronger effect = lower value 1.03 | locus YER111C, strain swi4, stronger effect = lower value 0.999 | locus YER155C, strain BEM2 (second series), stronger effect = lower value 0.977 | locus YER155C, strain BEM2, stronger effect = lower value 1.01 | locus YER167W, strain BCK2, stronger effect = lower value 1.01 | locus YFR010W, strain ubp6, stronger effect = lower value 0.984 | locus YGL078C, strain dbp3, stronger effect = lower value 0.988 | locus YGL086W, strain mad1, stronger effect = lower value 0.991 | locus YGL167C, strain pmr1, stronger effect = lower value 1.01 | locus YGL173C, strain kem1, stronger effect = lower value 0.997 | locus YGL227W, strain vid30, stronger effect = lower value 0.992 | locus YGL240W, strain doc1, stronger effect = lower value 0.972 | locus YGL248W, strain PDE1, stronger effect = lower value 1 | locus YGL253W, strain hxk2, stronger effect = lower value 0.981 | locus YGR135W, strain pre9, stronger effect = lower value 0.993 | locus YGR229C, strain SMI1, stronger effect = lower value 0.97 | locus YGR252W, strain gcn5, stronger effect = lower value 1.01 | locus YHR013C, strain ard1, stronger effect = lower value 1.01 | locus YHR027C, strain rpn1, stronger effect = lower value 1 | locus YHR030C, strain SLT2, stronger effect = lower value 1.01 | locus YHR079C, strain IRE1 (second series), stronger effect = lower value 1.01 | locus YHR094C, strain hxt1, stronger effect = lower value 0.995 | locus YHR129C, strain ARP1, stronger effect = lower value 1.02 | locus YHR142W, strain chs7, stronger effect = lower value 0.999 | locus YHR200W, strain rpn10, stronger effect = lower value 1 | locus YIL066C, strain RNR3, stronger effect = lower value 0.994 | locus YIL073C, strain SPO22, stronger effect = lower value 1.02 | locus YIL125W, strain kgd1, stronger effect = lower value 0.996 | locus YIR030C, strain dcg1, stronger effect = lower value 0.999 | locus YJL092W, strain hpr5, stronger effect = lower value 1 | locus YJL095W, strain BCK1 (second series), stronger effect = lower value 1 | locus YJL095W, strain BCK1, stronger effect = lower value 0.976 | locus YJL115W, strain asf1, stronger effect = lower value 1.01 | locus YJL129C, strain trk1, stronger effect = lower value 1.03 | locus YJL134W, strain LCB3, stronger effect = lower value 1.01 | locus YJL154C, strain vps35, stronger effect = lower value 1 | locus YJL164C, strain tpk1, stronger effect = lower value 1.01 | locus YJL166W, strain qcr8, stronger effect = lower value 0.995 | locus YJL168C, strain set2, stronger effect = lower value 1.02 | locus YJL187C, strain SWE1 (second series), stronger effect = lower value 0.998 | locus YJL187C, strain SWE1, stronger effect = lower value 1.02 | locus YJR043C, strain POL32, stronger effect = lower value 0.999 | locus YJR075W, strain HOC1, stronger effect = lower value 0.994 | locus YKL009W, strain mrt4, stronger effect = lower value 1.04 | locus YKL068W, stronger effect = lower value 1.01 | locus YKL085W, strain MDH1 (second series), stronger effect = lower value 0.996 | locus YKL085W, strain MDH1, stronger effect = lower value 0.996 | locus YKL160W, strain elf1, stronger effect = lower value 1.02 | locus YKL190W, strain CNB1, stronger effect = lower value 1 | locus YKR001C, strain vps1, stronger effect = lower value 0.973 | locus YKR026C, strain gcn3, stronger effect = lower value 1 | locus YKR091W, strain srl3, stronger effect = lower value 1.01 | locus YLL001W, strain dnm1, stronger effect = lower value 0.963 | locus YLL026W, stronger effect = lower value 1 | locus YLL041C, strain sdh2, stronger effect = lower value 1.01 | locus YLR027C, strain aat2, stronger effect = lower value 1.01 | locus YLR039C, strain RIC1, stronger effect = lower value 0.976 | locus YLR058C, strain SHM2, stronger effect = lower value 1.01 | locus YLR102C, strain apc9, stronger effect = lower value 1 | locus YLR221C, strain rsa3, stronger effect = lower value 1 | locus YLR258W, strain gsy2, stronger effect = lower value 1.01 | locus YLR262C, strain YPT6 (second series), stronger effect = lower value 0.995 | locus YLR262C, strain YPT6, stronger effect = lower value 0.989 | locus YLR268W, strain sec22, stronger effect = lower value 0.991 | locus YLR320W, strain mms22, stronger effect = lower value 1 | locus YLR330W, strain CHS5, stronger effect = lower value 1.02 | locus YLR342W, strain FKS1 (second series), stronger effect = lower value 1.03 | locus YLR342W, strain FKS1, stronger effect = lower value 1.02 | locus YLR357W, strain rsc2, stronger effect = lower value 0.98 | locus YLR370C, strain arc18, stronger effect = lower value 1 | locus YLR371W, strain rom2, stronger effect = lower value 0.998 | locus YLR384C, strain iki3, stronger effect = lower value 0.998 | locus YLR418C, strain cdc73, stronger effect = lower value 0.971 | locus YML016C, strain PPZ1, stronger effect = lower value 1 | locus YML032C, strain rad52, stronger effect = lower value 1.01 | locus YML120C, strain ndi1, stronger effect = lower value 1.02 | locus YML124C, strain tub3, stronger effect = lower value 1 | locus YMR058W, strain fet3, stronger effect = lower value 1 | locus YMR078C, strain ctf18, stronger effect = lower value 1.01 | locus YMR125W, strain sto1, stronger effect = lower value 1.01 | locus YMR129W, stronger effect = lower value 1.01 | locus YMR205C, strain PFK2, stronger effect = lower value 1.01 | locus YMR223W, strain ubp8, stronger effect = lower value 1.01 | locus YMR231W, strain pep5, stronger effect = lower value 1.01 | locus YMR307W, strain GAS1, stronger effect = lower value 0.901 | locus YNL067W, strain RPL9B, stronger effect = lower value 0.984 | locus YNL071W, strain lat1, stronger effect = lower value 1.01 | locus YNL128W, strain TEP1, stronger effect = lower value 1 | locus YNL209W, strain ssb2, stronger effect = lower value 1.01 | locus YNL233W, strain BNI4, stronger effect = lower value 0.993 | locus YNL248C, strain rpa49, stronger effect = lower value 1 | locus YNL250W, strain rad50, stronger effect = lower value 1.01 | locus YNL271C, strain bni1, stronger effect = lower value 0.992 | locus YNL298W, strain CLA4, stronger effect = lower value 1.01 | locus YNL307C, strain MCK1, stronger effect = lower value 1.01 | locus YNL322C, strain KRE1 (second series), stronger effect = lower value 1.01 | locus YNR049C, strain mso1, stronger effect = lower value 1.01 | locus YNR052C, strain pop2, stronger effect = lower value 1.01 | locus YOL012C, strain htz1 0.93 | locus YOL147C, strain pex11, stronger effect = lower value 0.998 | locus YOR001W, strain rrp6, stronger effect = lower value 0.998 | locus YOR061W, strain CKA2, stronger effect = lower value 1 | locus YOR069W, strain VPS5, stronger effect = lower value 1.01 | locus YOR070C, strain gyp1, stronger effect = lower value 1.01 | locus YOR080W, strain dia2, stronger effect = lower value 1 | locus YOR083W, strain WHI5, stronger effect = lower value 1.02 | locus YOR106W, strain vam3, stronger effect = lower value 1.03 | locus YOR136W, strain idh2, stronger effect = lower value 0.997 | locus YOR144C, strain elg1, stronger effect = lower value 0.988 | locus YOR184W, strain ser1, stronger effect = lower value 0.952 | locus YOR265W, strain rbl2, stronger effect = lower value 1.01 | locus YOR270C, strain vph1, stronger effect = lower value 0.959 | locus YOR290C, strain snf2, stronger effect = lower value 1.02 | locus YOR316C, strain cot1, stronger effect = lower value 1.01 | locus YPL051W, strain arl3, stronger effect = lower value 1.01 | locus YPL055C, strain LGE1, stronger effect = lower value 0.971 | locus YPL078C, strain atp4, stronger effect = lower value 1.03 | locus YPL106C, strain sse1, stronger effect = lower value 1.01 | locus YPL240C, strain hsp82, stronger effect = lower value 1.01 | locus YPL241C, strain CIN2, stronger effect = lower value 0.992 | locus YPR119W, strain clb2, stronger effect = lower value 1.01 | locus YPR141C, strain kar3, stronger effect = lower value 1 | locus YPR163C, strain tif3, stronger effect = lower value 0.999 | locus YPR167C, strain met16, stronger effect = lower value 1.01 | strain wtn01, stronger effect = lower value 1.01
